{"source": "PubChem BioAssay (NCATS)", "note": "The source made the active and inactive calls. Calls come from the whole dose curve; as a rule, active = well fitted inhibition curve with a large enough effect; inconclusive = small, poorly fitted or top-dose-only effect; inactive = flat fitted curve, though single readings scatter.", "data": [{"molecular_target": "DNA dC->dU-editing enzyme APOBEC-3G (Homo sapiens) (UniProt Q9HC16)", "sequence (Q9HC16 whole entry, looked up)": "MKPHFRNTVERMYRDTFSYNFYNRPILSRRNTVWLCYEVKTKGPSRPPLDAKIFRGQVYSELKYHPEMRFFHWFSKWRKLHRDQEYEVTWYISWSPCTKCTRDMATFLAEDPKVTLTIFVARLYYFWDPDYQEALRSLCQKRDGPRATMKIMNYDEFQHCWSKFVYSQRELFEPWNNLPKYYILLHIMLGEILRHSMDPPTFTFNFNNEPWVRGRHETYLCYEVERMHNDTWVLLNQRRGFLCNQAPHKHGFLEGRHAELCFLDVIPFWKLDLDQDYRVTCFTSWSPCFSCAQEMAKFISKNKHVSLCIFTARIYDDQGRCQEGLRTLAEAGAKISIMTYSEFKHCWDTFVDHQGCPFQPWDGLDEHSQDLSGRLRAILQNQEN", "test": "qHTS for inhibitors of Vif-A3G interactions: Validation (AID 588379); note: 0% is about no effect", "conditions": "Vif-A3G protein interaction assay; series mostly up to 46.1 µM; activity change, negative = inhibition: at the top concentration", "description": "The recent discovery and characterization of host restriction factors, which provide a potent defense to invading retroviruses, has provided new targets for antiviral drug development. APOBEC3G (A3G) and APOBEC3F (A3F) are potent cytidine deaminases that block HIV-1 replication; HIV-1 expresses the Vif protein, which counteracts A3G and A3F by binding to them and inducing their proteasomal degradation.\nThe Vif-A3G and Vif-A3F interactions provide two potential targets for development of small molecules which can interfere with the ability of Vif to degrade A3G or A3F. […] To identify inhibitors that can interfere with Vif mediated degradation of A3G and A3F, we have developed Hela cell lines that stably express A3G or A3F tagged with eYFP at the C-terminal end (A3G-eYFP or A3F-eYFP, respectively) and Vif. In the absence of an inhibitor, Vif induces degradation of A3G-eYFP and A3F-eYFP, and the cells are not fluorescent. In the presence of an inhibitor, it is expected that Vif will be unable to degrade A3G-eYFP and/or A3F-eYFP, resulting in an increase in yellow fluorescence. In this assays Vif A3G was screened against the Molecular Library Small Molecile Repository (MLSMR).\nNIH Chemical Genomics Center [NCGC]\nNIH Molecular Libraries Probe Centers Network [MLPCN]\nAssay Submitter (PI): Vinay Pathak, National Cancer Institute\n5 uL of 700 cells/well of A3G-YFP cells are dispensed into black, clear bottom plates. The plates are incubated overnight at 37 deg C. 23 nL of compounds are added by pintool. The plates are incubated overnight at 37 deg C and then read on the TTP Acumen (Ex 488/ Em 500-530).", "values": [{"smiles": "CC(C)(C)NC[C@H](O)COc1nsnc1N1CCOCC1", "activity change, negative = inhibition": "-1.88% (inactive)"}, {"smiles": "COc1ccccc1N1CCN(CCCCNC(=O)c2ccc(-c3ccc(C(C)=O)cc3)cc2)CC1", "activity change, negative = inhibition": "1.62% (inactive)"}, {"smiles": "CN=C(N)NCCC[C@H](N)C(=O)O", "activity change, negative = inhibition": "0.49% (inactive)"}, {"smiles": "Cc1ncc(CO)c(C=O)c1O", "activity change, negative = inhibition": "-1.47% (inactive)"}, {"smiles": "CO[C@]12C[C@@H](COC(=O)c3cncc(Br)c3)CN(C)[C@@H]1Cc1cn(C)c3cccc2c13", "activity change, negative = inhibition": "-4.87% (inactive)"}, {"smiles": "CN(C)CCC[C@@]1(c2ccc(F)cc2)OCc2cc(C#N)ccc21", "activity change, negative = inhibition": "-4.6% (inactive)"}, {"smiles": "CN1CCc2cccc3c2[C@H]1Cc1ccc(O)c(O)c1-3", "activity change, negative = inhibition": "-5.44% (inactive)"}, {"smiles": "O=c1[nH]c(=O)n([C@H]2C[C@H](O)[C@@H](CO)O2)cc1F", "activity change, negative = inhibition": "-1.8% (inactive)"}, {"smiles": "CNCCCCOc1ccccc1Cc1ccccc1", "activity change, negative = inhibition": "-2.14% (inactive)"}, {"smiles": "O=C(c1ccc(F)cc1)C1CCN(CCn2c(=S)[nH]c3ccccc3c2=O)CC1", "activity change, negative = inhibition": "1.09% (inactive)"}, {"smiles": "CN1CCC[C@@H]1CCO[C@](C)(c1ccccc1)c1ccc(Cl)cc1", "activity change, negative = inhibition": "0.64% (inactive)"}, {"smiles": "Cl/C(=C\\n1cncn1)c1ccc(Cl)cc1Cl", "activity change, negative = inhibition": "-1.25% (inactive)"}]}]}
